# Bioassay records (PubChem BioAssay)
# This is a sample that favours compounds with a hit; in the whole collection about 5.3% have one here.
# MARV entry inh: Marburg virus entry inhibition; Marburg virus pseudotyped entry inhibition, cell reporter; Potency, µM (top dose mostly 37.8 µM), inactives show at the highest dose activity change, negative = inhibition, hits mostly inhibitors; 1.8% of 300,000 active; AID 540276; calls by dose curve; tested in HEK293 cells
# HCV inhibitor: HCV inhibition; Huh7.5.1 HCVcc-Cre infection, luciferase reporter, 44 h; Potency, µM (top dose mostly 41.8 µM), for the others: at the top dose activity change, negative = inhibition, hits mostly inhibitors; 3.4% of 340,000 active; AID 651820; active means well fitted inhibition curve with a large enough effect; inconclusive means small, poorly fitted or top-dose-only effect, or another doubt; inactive means no such curve, though single readings can be large or run the other way
#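 HCVcc-Cre virus at an moi near 0.5 was added right after compound to cells cultured 4 h from seeding (1,000 cells/well). Luciferase activity was determined 44 h later, 15 min after substrate addition at RT.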
# VACV mCherry inh: vaccinia inhibition (mCherry reporter) | Potency, µM (series often up to 36.5 µM), for the others: top-dose activity change, negative = inhibition, most hits filed as inhibitors | 0.63% of 310,000 active | Vaccinia virus mCherry reporter infection, fluorescence; calls by dose curve; tested in A549 cells; further: nearly all actives have a fitted effect of over 35% in size
# FMDV antiviral: blocks foot and mouth disease virus; FMDV antiviral cell-based qHTS; Potency, µM (top dose mostly 57.9 µM), without a hit: at the top dose activity change, negative = inhibition, actives largely listed as inhibitors; 1.2% of 410,000 active; AID 1159524; calls by dose curve; tested in HEK293T cells; further: read-out not given here; nearly all actives have a fitted effect of over 45% in size
# LASV entry inh: blocks Lassa virus binding to or entry into cells; AID 540256; Potency, µM (titrated, usually from 37.9 µM), for inactives: top-dose activity change, negative = inhibition, hits mostly inhibitors; Lassa virus pseudotype entry inhibition, cell reporter; 1.2% of 300,000 active; calls by dose curve; tested in HEK293 cells; further: nearly all actives have a fitted effect of over 50% in size
# Vaccinia Venus: vaccinia inhibition (Venus reporter); Potency, µM (series often up to 36.5 µM), for the others: at the top dose activity change, negative = inhibition, hits mostly inhibitors; Vaccinia virus Venus reporter expression, fluorescence; 0.46% of 330,000 active; calls by dose curve; tested in A549 cells; further: nearly all actives have a fitted effect of over 30% in size
# The depositor's hits bear a star; i = inactive; ? = inconclusive; . = not tested or not shown; [ ] = remark or other dose. On the % scale 0 is the no-effect control and ±100 the full control effect; potency means the concentration at half of the fitted maximal effect.
SMILES,MARV entry inh,HCV inhibitor,VACV mCherry inh,FMDV antiviral,LASV entry inh,Vaccinia Venus
Cc1ccccc1NS(=O)(=O)c1cc(C(=O)Nc2ccccc2-c2ccccc2)ccc1Cl,-6.6%,11.2µM*,i,9.5%,?,-20.3%
CN(C)CC(C)(O)c1ccc2c(c1)CN(Cc1cn(C)c3ccccc13)CCO2 (stereo not given),.,.,-12.0%,-11.5%,.,12.2%
COc1ccc(C(CNC(=O)c2oc3ccc(Br)cc3c2C)N2CCCCC2)cc1 (stereo not given),-7.6%,12.6µM*,-11.6%,-26.9%,-5.4%,5.3%
O=C(CSC1=NCCN1)Nc1ccccc1[N+](=O)[O-],-19.2%[46.1 µM],12.2%,?,?,-23.0%,-4.9%
CC(C)(C)Cc1c(-c2cccc(Br)c2)nc2ccc(Br)cn12,.,.,-15.5%,-11.3%,.,-21.1%
COc1ccc(-n2nc(C(=O)NCc3ccc(F)cc3)c3c4ccccc4n(C)c3c2=O)cc1,-3.6%[46.1 µM],.,-12.2%,-13.8%,6.2%[46.1 µM],-8.8%
CN1CCN(c2ccc(-c3cccc(NC(=O)COc4ccc(Cl)cc4)c3)nn2)CC1,?,?,-3.0%,-52.9%,?,-22.6%
C=CCOc1cccc(C(=O)/C=C2/C(=O)Nc3ccccc32)c1,.,?,.,28.2µM*,.,.
CC1(C(=O)O)C2CCC(O2)C1(C)C(=O)O (stereo not given),4.11µM*,.,.,.,3.26µM*,.
CCCOc1ccc(CNC(=O)C2CCCN(c3nc4c(C)cc(C)cc4s3)C2)cc1 (stereo not given),-13.4%[46.1 µM],.,-20.0%,-25.2%,.,-21.2%
Cc1ccc(S(=O)(=O)Nc2ccc3c4c(cccc24)CC3)c(C)c1,?,-15.4%,?,30.8%,-21.9%,-29.2%
Cc1ccc[n+](C(C)C(=O)c2ccc(-c3ccccc3)cc2)c1 (stereo not given),?,-22.5%,-5.0%,-28.3%,?,-28.7%
Cc1nnc(SCC(=O)N/N=C/c2cn(-c3ccccc3)nc2-c2ccccc2)n1-c1ccccc1,?,?,?,28.2µM*,?,?
C=CCn1cc(C(=O)NCCCOCC)c(=O)c2cc(S(=O)(=O)N(CC)CC)ccc21,-3.9%,-10.6%,.,7.3%,6.51µM*,.
CCOC(=O)c1ccc(NC(=O)C2CCN(C(=O)c3ccc(OC)c(OC)c3)CC2)cc1,?,10µM*,.,?,?,?
CCCCCCCCCCCCCCCC[n+]1ccc(C)cc1,.,.,?,.,.,28.2µM*
NS(=O)(=O)c1ccc(CCNCc2ccccc2OCc2ccc(Cl)cc2)cc1,?,12.6µM*,-12.4%,-24.9%,?,-13.9%
CCCCc1nnc(NC(=O)C2CC(=O)N(Cc3ccccc3)C2)s1 (stereo not given),.,-10.0%,.,-27.1%,.,.
CCN1CCCC1CNC(=O)c1ccc2c(c1)NC(=O)/C(=C\c1ccc(C)cc1)S2 (stereo not given),.,6.31µM*,.,-3.2%,.,.
CCCCCCc1cc2cc(C(=O)NCc3ccccc3)c(=N)oc2cc1O,?,-2.1%,.,-11.1%,1.6%,.
COc1ccc(C(=O)CSc2nnc(CNc3nc(-c4ccccc4)cs3)n2C)cc1,?,-12.9%,.,39.8µM*,-28.9%,-25.5%
CC(=O)c1ccccc1OCC(O)CNC1CCCC1 (stereo not given),.,-2.4%,.,-0.7%,.,.
Cc1ccc(-c2nnc(Nc3ccc(C(=O)N(C)C)cc3)c3ccccc23)cc1S(=O)(=O)N(C)C,.,.,-14.8%,-25.7%,-31.5%[46.1 µM],-4.6%
C[C@H]1O[C@@H](O[C@H]2[C@@H](O)C[C@@H](O[C@H]3[C@@H](O)C[C@H](O[C@H]4CC[C@@]5(C)[C@H](CC[C@@H]6[C@@H]5CC[C@]5(C)[C@@H](C7=CC(=O)OC7)CC[C@]65O)C4)O[C@@H]3C)O[C@@H]2C)C[C@H](O)[C@@H]1O,.,.,12.6µM*,.,.,0.0251µM*
CCC(CC)C(=O)N(CCc1ccc(OC)cc1)Cc1nc2ccccc2c(=O)[nH]1,?,22.4µM*,-16.6%,.,?,-27.2%
SMILES,MARV entry inh,HCV inhibitor,VACV mCherry inh,FMDV antiviral,LASV entry inh,Vaccinia Venus
CCOC(=O)c1c(/N=C/N(C)C)sc(C=O)c1-c1ccccc1,-8.1%[46.1 µM],-10.6%,i,0.5%,8.4%,16.3%
COC(=O)C1=C(C(=O)OC)[C@@H]2N(Cc3ccccc3)c3ccccc3[C@@]23CCC(=O)N(CC2CCCCC2)C3=N1,11.5%[14.2 µM],.,.,.,.,.
Cc1ccc(N(C(=O)c2snc(C(N)=O)c2N)C(C(=O)NCCC(C)C)c2ccco2)cc1 (stereo not given),.,31.6µM*,.,-20.8%,.,.
CCOC(=O)c1c(C)[nH]c(C2=NNC(=NC3CC3)SC2)c1C,.,?,.,22.4µM*,.,.
CCOC(=O)CN1C(=O)NC(c2cccc(F)c2)C(C(C)=O)=C1C (stereo not given),12.7%[14.2 µM],.,.,.,.,.
O=c1cc(-c2ccccc2Cl)oc2c(NS(=O)(=O)c3cc(Cl)cc(Cl)c3O)ccc(O)c12,-2.0%,?,?,?,-4.5%,12.6µM*
CCn1c(N2CCN(CC(=O)c3c(C)n(C)c4ccccc34)CC2)nc2c1c(=O)[nH]c(=O)n2C,-22.4%,-22.5%,.,?,-4.8%,?
Cc1ccc(S[C@@H](CCN2CC[C@H](NC(=O)OCc3ccccc3)CCC2=O)c2ccccc2)cc1,.,12.6µM*,-14.2%,-19.4%,.,-26.9%
COc1cccc2sc(Nc3nc4ccc(NC(C)=O)cc4s3)nc12,7.31µM*,4.47µM*,i,-18.9%,?,-28.9%
Cc1nn2c(-c3ccco3)ccnc2c1-c1ccc(Cl)cc1,12.6%[46.1 µM],.,-20.1%,49.2%,-7.9%[46.1 µM],-18.8%
CCOC(=O)CSc1nc2c([nH]c3ccccc32)c(=O)n1C,1.2%,4.2%,.,0.0%,?,.
C=CCOc1ccccc1CNCCc1ccc(S(N)(=O)=O)cc1,?,7.3%,i,-18.1%,-4.6%[46.1 µM],0.1%
NC(=O)[C@@H]1CCCN1C(=O)c1cc(NC(=O)c2ccccc2)cc2ncn(C3CCCC3)c12,.,.,i,11.6%,.,-13.9%
COc1cc(C(C)=O)ccc1OCC(=O)Nc1ccc(S(=O)(=O)N2CCCCC2)cc1,.,.,i,-12.5%,.,-23.3%
CC(=O)OCC(=O)[C@]1(O)C(C)CC2C3CCC4=CC(=O)C=C[C@@]4(C)[C@]3(F)C(O)C[C@@]21C (stereo not given in full),.,.,-3.8%,4.6%,.,-18.8%
O=C(Cc1ccc(NC(=O)C2CCCN(C(=O)CCc3ccccc3)C2)cc1)Nc1cccc(C(=O)N2CCCC2)c1 (stereo not given),.,-21.9%[8.37 µM],?,?,.,-12.1%
Cn1c(NCc2c(O)ccc3ccccc23)nc2ccccc21,20.6µM*,?,.,?,10.7%,.
O=C(c1cccs1)N1C[C@H](O)[C@H](n2cc(C3CC3)nn2)C[C@@H]1c1ccccc1,.,.,.,.,8.1%[46.1 µM],.
COc1ccc(-c2nc(CN3CCN(Cc4ccccc4)CC3)c(C)o2)cc1,.,-18.4%,.,-14.0%,.,.
COc1ccc(CN2CCOc3ccc(CN4CCN(CCO)CC4)cc3C2)c2ccccc12,.,.,-20.0%,-7.5%,.,-11.6%
CCCCCCCNC(=O)C1(CC2CC(c3ccccc3)=NO2)CCNCC1 (stereo not given),.,10µM*,-14.0%,-5.5%,.,?
O=C1Cc2cc(NS(=O)(=O)c3ccc([N+](=O)[O-])cc3)cc3c2N1CCC3,1.1%,-0.2%[8.37 µM],10µM*,-17.3%,6.2%,?
CN(Cc1cccc2cnccc12)C(=O)c1cc(COc2ccc(F)cc2F)on1,.,8.91µM*,.,?,.,.
